Screens deposited in PubChem by The Scripps Research Institute Molecular Screening Center.
MITF primary = human MITF inhibition, primary screen; AID 1259374; AlphaScreen MITF homodimerization, bead proximity signal; inhibition, % at 2.6 µM; hit rate 0.91% among 650,000; in the data active = inhibition above about 50%;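 also: 0% = vehicle wells with protein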
Target sequence (O75030 whole entry, looked up): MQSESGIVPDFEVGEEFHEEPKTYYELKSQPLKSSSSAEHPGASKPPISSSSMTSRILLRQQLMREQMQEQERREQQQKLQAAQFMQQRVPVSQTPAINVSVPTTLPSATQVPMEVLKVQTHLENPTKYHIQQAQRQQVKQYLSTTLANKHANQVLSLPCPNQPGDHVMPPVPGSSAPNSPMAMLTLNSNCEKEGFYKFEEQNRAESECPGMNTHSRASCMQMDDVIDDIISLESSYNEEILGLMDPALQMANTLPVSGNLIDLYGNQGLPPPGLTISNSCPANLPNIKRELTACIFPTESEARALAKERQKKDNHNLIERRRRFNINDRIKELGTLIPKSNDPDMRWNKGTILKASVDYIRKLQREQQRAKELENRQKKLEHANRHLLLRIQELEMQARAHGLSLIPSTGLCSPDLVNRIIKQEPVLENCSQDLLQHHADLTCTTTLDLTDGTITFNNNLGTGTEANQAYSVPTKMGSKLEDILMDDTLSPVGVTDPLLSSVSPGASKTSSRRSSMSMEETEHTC
GPR151 activ = activators of human GPR151; Q8TDV0; PathHunter beta-arrestin GPR151 cells, luminescence; activation, % at 11.2 µM; hit rate 1% among 650,000; AID 1508602; in the data active = activation above about 4.9%;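 also: 0% = median of compound wells and 100% = cells with positive control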
FBW7 activator = activators of human E3 ligase FBW7. AlphaScreen FBW7–phospho-cyclin E peptide binding, activator screen. hit rate 0.13% among 650,000. normalized activity (activation), % at 26.1 µM. Q969H0; in the data active = normalized activity above about 1.9%;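 also: purified mutant Fbw7 with reduced substrate affinity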
TEAD-YAP block = TEAD-YAP interaction inhibition. HEK-TIYL cells, TEAD-Gal4/YAP UAS-luciferase luminescence. inhibition, % at 9.12 µM. hit rate 1.4% among 640,000; in the data active = inhibition above about 32%;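 also: 0% = median of test compound wells and 100% = reference inhibitor wells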
The depositor's hits bear a star; ! = a repeat was not active. Sampled rows, rich in hits. Any-hit rate of the full collection: about 3.5%.

SMILES	MITF primary	GPR151 activ	FBW7 activator	TEAD-YAP block
COc1ccc(CNC(=O)c2cnn3c(C)c(Cc4cccc(Cl)c4)c(C)nc23)cc1	7	1	0	21
COc1cc(Nc2nc(NCc3ccc4c(c3)OCO4)nc3c2ncn3Cc2ccc(C(F)(F)F)cc2)cc(OC)c1OC	-3	-1	0	-4
O=C(COc1ccc(Cl)cc1)NCCSc1ccccn1	0	1	2.6*	-13
COc1cc(OC)c(CN2CCN(Cc3ccc4c(c3)OCO4)CC2)cc1Br	39	3	0	-5
CC(C)n1c(-c2cccs2)nc2c(NCc3cccc(C(F)(F)F)c3)ncnc21	-13	3	0	1
COc1ccc(/C=N/Nc2nnc(C)c(=O)[nH]2)cc1	-11	-1	0	-5
COc1ccc(/C=C2/SC(=N)N(c3cc(C)ccc3C)C2=O)cc1	8	2	0	38*
O=C(O)CCCNS(=O)(=O)c1ccc(Cl)c(Cl)c1	3	0	0	-2
COCCNC(=O)[C@@H]1C[C@H](NCc2ccc(C(C)C)cc2)CN1Cc1ccccc1Cl	7	1	1	-10
C/C(CC(C)C)=N\NC(=O)c1cccc(O)c1	8	-2	0	40*
CC(=O)Nc1ccc(Nc2nc(-c3c(C)nc4cc(C)ccn34)cs2)cc1	6	1	0	57*
Cc1sc2ncnc(NCC3COc4ccccc4O3)c2c1C (stereo not given)	5	0	0	48*
CCOc1cc(C(Nc2cc(C)ccn2)c2ccc3cccnc3c2O)ccc1O (stereo not given)	69*	-1	-1	2
Oc1ccc(Nc2nccn3c(-c4ccccc4F)cnc23)cc1	10	-2	1	83*
COc1cc(C(F)(F)F)c(C(=O)NC2(O)C(=O)c3ccccc3C2=O)cn1	3	-1	-1	2
CCc1ccc2oc(-c3ccc(N)cc3O)nc2c1	0	-2	0	69*
O=C(N/N=C/c1ccccc1O)c1ccc(Br)o1	-60	-1	0	-37
COc1ccc(C[C@@H]2NC(=O)[C@H]3CN(C(=O)Oc4ccc(F)cc4)CCN3C2=O)cc1	-10	0	0	10
COc1ccc(OC)c(CN2CCN(C(=O)c3cccc4ccccc34)CC2)c1	48	0	-1	-2
Oc1ccc(-c2cn3c(n2)SCC3)cc1O	65*	-1	0	-17
O=C(Nc1cc(-c2ccccc2OCc2ccccc2)ccn1)C1CCOC1 (stereo not given)	11	0	0	89*
CCC(C)C(=O)N1CCCC(c2nc(-c3cccc(OC)c3)no2)C1 (stereo not given)	-4	-2	0	61*
CC1CN(CC(=O)N2CCC(N3CCSCC3)CC2)Cc2cc(Cl)ccc2O1 (stereo not given)	-9	0	0	12
CCCn1c(C(=O)O)c(CC(=O)O)c2ccccc21	0	1	0	0
Cc1ccc(-c2noc(CCC(=O)N3CCCCC3C)n2)cc1 (stereo not given)	1	1	0	-10
SMILES	MITF primary	GPR151 activ	FBW7 activator	TEAD-YAP block
CCOC(=O)c1sc(NC(=O)COc2ccccc2)c(SC#N)c1C	10	-1	0	-4
COc1ccc(C2CC(C(F)(F)F)n3nc(C(=O)Nc4cccc(Cl)c4Cl)cc3N2)cc1 (stereo not given)	1	1	0	-4
CCOC(=O)C1CCN(C(=O)COCC(=O)N2CCC(C(=O)OCC)CC2)CC1	4	2	0	-4
COc1ccc(C(=O)N2CCN(C)CC2)cc1[N+](=O)[O-]	7	1	0	-3
COc1ccccc1C(=O)N1CCN(Cc2ccc3c(c2)OCO3)CC1	-5	2	0	2
CC(C)(C)c1nnc(N/N=C/c2cc(Br)ccc2O)n(N)c1=O	63*	2	0	75*
N=C1c2ccccc2CN1CC(=O)c1ccc2c(c1)OCCO2	2	-7	0	77*
CC1CCC(=NNC(=O)c2ccc(Cl)cc2)CC1 (stereo not given)	2	0	0	-29
O=C(Nc1ccc2[nH]ncc2c1)[C@@H]1C[C@H](O)CN1C(=O)c1ccccc1	37	-1	0	-1
COc1cccc(/C=N/NC(=O)c2cccc(N)c2)c1O	34	1	0	67*
Cc1cc(NC(=O)c2cc([N+](=O)[O-])ccc2Cl)ccc1-c1cc2ccccc2oc1=O	6	-1	0	4
CCOC(=O)c1[nH]c(C)c(C(=O)Nc2cccc(C)c2C)c1C	8	1	0	42*
Cc1c(NC(=O)Nc2cccc(Cl)c2)cccc1[N+](=O)[O-]	27	1	0	-11
COc1ccccc1-c1cc(C(=O)N/N=C/c2cccc(OC)c2O)[nH]n1	33	0	0	40*
N#CC1=C(N)Oc2n[nH]c(-c3ccc([N+](=O)[O-])cc3)c2C1c1ccc(Cl)cc1 (stereo not given)	23	0	-1	2
CCN(CC)S(=O)(=O)c1csc(C(=O)Nc2ccc(C)cc2)c1	-13	-1	0	1
O=C(Nc1ccc(Br)cc1)c1ccc(F)c(S(=O)(=O)NCc2ccco2)c1	-4	0	0	43*
O=C(Cc1ccc(-n2cccc2)cc1)NCc1cccs1	8	0	0	45*
CCCNC(=O)c1cccc(N2CCC(N3CCOCC3)CC2)n1	13	1	0	3
N/C(=N\OC(=O)c1cccc2ccccc12)c1ccc(Cl)cc1	13	1	2.1*	-8
CCCCC(=O)NC(c1ccc([N+](=O)[O-])cc1)c1ccc2cccnc2c1O (stereo not given)	31	1	-2	28
Cc1nc2c(cnn2-c2ccccc2)c(=O)n1-c1cccc2ccccc12	7	0	0	37*
COc1cccc(-c2nc(-c3ccccn3)no2)c1	-7	-12	1	86*
Cc1onc(-c2ccccc2)c1C(=O)Nc1ccc(F)cc1F	9	0	1	8
Cc1ccc(NC(=O)COc2ccc3c(C)cc(=O)oc3c2)c([N+](=O)[O-])c1	14	0	0	2
SMILES	MITF primary	GPR151 activ	FBW7 activator	TEAD-YAP block
O=C(CSc1ncccc1C(=O)O)c1ccc2c(c1)OCCO2	0	0	0	34*
CSc1ccc(NC(=O)Nc2cccn(Cc3ccc(C)cc3)c2=O)cc1	-4	0	0	33*
Cc1ccsc1C=Nc1cccc(S(=O)(=O)N2CCCCC2)c1	2	-2	0	-4
COc1ccccc1N1CCN(c2ncc(C(=O)NCc3cccnc3)c3ccccc23)CC1	-11	0	0	37*
NNC(=O)CNc1c(-c2ccsc2)nc2ccccn12	0	0	0	52*
O=C(CN1CCN(c2ccccc2)CC1)NC1CC2CCC1C2 (stereo not given)	7	0	0	2
Cc1c(Cl)cccc1S(=O)(=O)N1CCC(Cn2c(C)nc3ccccc32)CC1	6	1	0	36*
O=c1[nH]c2ccccc2c(=O)n1CCCN1CCOCC1	11	-1	0	-1
c1cc(-n2cnc3c(Nc4ccc5c(c4)OCO5)nc(N4CCC(N5CCOCC5)CC4)nc32)cs1	14	-1	0	19
COc1ccc(OC)c(CC(=O)N2CCc3nc(N4CCCCC4)[nH]c(=O)c3C2)c1	-2	1	0	50*
CCOc1ccc(Br)cc1C(=O)N/N=C/c1ccc2c(c1)OCO2	7	-1	0	33*
Cc1c(C(=O)NC2=NCCS2)oc2ccccc12	-25	-6	0	38*
